Screening results from PubChem.
PME-1 inh = PME-1 (human) inhibition. recombinant PME-1, FP-Rh probe fluorescence polarization. inhibition, % at 5.9 µM. 320,000 tested, 0.53% active. AID 2130;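 active means inhibition above the campaign mean of all compounds plus 3 SD, cut at about 26% in these data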;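 further: competitive labeling of PME-1 active site by serine hydrolase directed probe; inhibitors block probe labeling so polarization falls and inhibition rises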
PAD4 inh = blocks human protein arginine deiminase 4; Q9UM07; recombinant PAD4, RCA probe fluorescence polarization; inhibition, % at 6.36 µM; 330,000 tested, 0.41% active;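 active means percent inhibition above a cutoff equal to the mean of all tested compounds plus 3 SD, cut at about 15% in these data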
GSTO1 inh = counter-screen for RBBP9 inhibitors: inhibitors of human GSTO1 | recombinant GSTO1, activity-based probe fluorescence polarization | P78417 | 300,000 tested, 1.1% active | inhibition, % at 5.96 µM;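 active means inhibition above the campaign mean inhibition plus 3 SD, cut at about 35% in these data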
LYPLA1 counter = blocks human lysophospholipase 1, a PME1 counter-screen | O75608 | recombinant LYPLA1, FP-Rh probe fluorescence polarization | inhibition, % at 5.9 µM | 320,000 tested, 0.16% active | AID 2174;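 active means inhibition above the mean of all tested compounds plus 3 SD, set per campaign, cut at about 14% in these data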;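 further: inhibitors block serine hydrolase probe labeling of LYPLA1 so polarization falls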
Target sequence (O75608 whole entry, looked up): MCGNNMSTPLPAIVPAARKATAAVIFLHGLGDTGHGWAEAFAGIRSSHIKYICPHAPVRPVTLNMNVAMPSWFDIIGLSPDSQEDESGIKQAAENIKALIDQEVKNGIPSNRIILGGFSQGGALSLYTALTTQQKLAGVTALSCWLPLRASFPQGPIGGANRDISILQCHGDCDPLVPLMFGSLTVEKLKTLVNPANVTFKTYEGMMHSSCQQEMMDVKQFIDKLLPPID
Fam108B counter = blocks mouse Fam108B hydrolase in RBBP9 counter-screen; AID 1947; inhibition, % at 9.51 µM; 300,000 tested, 0.33% active; recombinant Fam108B, FP-Rh probe fluorescence polarization;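 active means inhibition above the screen mean inhibition plus 3 SD, computed separately per campaign, cut at about 18% in these data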;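 further: inhibitors lower polarization as less probe binds the enzyme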
LYPLA2 inh = blocks human lysophospholipase 2, a PME1 counter-screen; O95372; recombinant LYPLA2, FP-Rh probe fluorescence polarization; inhibition, % at 5.9 µM; 320,000 tested, 0.38% active;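 active means inhibition above the screen-wide mean plus 3 SD, limit set per campaign, cut at about 26% in these data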
Target sequence (O95372 whole entry, looked up): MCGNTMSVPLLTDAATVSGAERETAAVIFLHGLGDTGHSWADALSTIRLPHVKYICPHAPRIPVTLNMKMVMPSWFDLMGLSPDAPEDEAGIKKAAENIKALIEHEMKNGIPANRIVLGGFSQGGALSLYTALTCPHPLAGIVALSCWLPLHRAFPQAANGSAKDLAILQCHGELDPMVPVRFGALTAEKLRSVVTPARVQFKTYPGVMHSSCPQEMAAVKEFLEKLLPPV
GSTO1 inh conf = GSTO1 (human) inhibition, confirmation | shares compounds with GSTO1 inh | recombinant GSTO1, probe fluorescence polarization | inhibition, % at 5.96 µM | 2,400 tested, 54% active | AID 2176;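 active means inhibition above the primary screen's cutoff, its mean inhibition plus 3 SD, cut at about 35% in these data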;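 further: loss of polarization as inhibitors block binding of rhodamine sulfonate ester activity probe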
GSTO1 ABPP inh = GSTO1 (human) inhibition by gel ABPP; recombinant GSTO1, gel ABPP SE-Rh probe fluorescence; inhibition, % at 1 µM; shares compounds with GSTO1 inh; 130 tested, 30% active;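 active means inhibition of the enzyme GSTO1 above about 75%, limit read from the data; inactive means inhibition below that limit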
Each line names hits and unclear results; the compound was inactive in the other large screens (follow-up assays come after a bar, where shown). The list is not random: actives were taken first. Their share in the collection is about 1.8%.

Cc1ccc(N(CC2CO2)S(=O)(=O)c2ccccc2[N+](=O)[O-])cc1 (stereo unspecified)	GSTO1 inh 87 | GSTO1 inh conf 97 | GSTO1 ABPP inh inactive
COC(=O)c1ccccc1NCc1cc(=O)oc2cc(O)c(O)cc12	GSTO1 inh 43 | GSTO1 inh conf inactive
NC1=C(Br)C(=O)c2ccccc2C1=O	GSTO1 inh 65.5 | GSTO1 inh conf inactive
CCOC(=O)C1CCCN(C(=O)c2ccc(C(=O)c3ccccc3)cc2)C1 (stereo unspecified)	none (no result: GSTO1 inh, Fam108B counter)
COc1cc(/C=C/c2[nH]c(=O)[nH]c(=O)c2[N+](=O)[O-])cc([N+](=O)[O-])c1O	GSTO1 inh 53 | GSTO1 inh conf 68
CC(C)(C)c1cc[n+](C2=C([O-])c3ccccc3C(=O)/C2=N\S(=O)(=O)c2ccccc2)cc1	GSTO1 inh 87 | GSTO1 inh conf 81
Cc1nnc(SCC(=O)c2cc(C)n(-c3c(C)n(C)n(-c4ccccc4)c3=O)c2C)s1	GSTO1 inh 38 | GSTO1 inh conf inactive
O=C(O)CCSc1nnc(COc2ccc(Cl)cc2)n1-c1ccccc1	none
COc1cc2c(C#Cc3cccnc3)c(-c3ccsc3)oc(=O)c2cc1OC	none (no result: PME-1 inh, GSTO1 inh, LYPLA1 counter, Fam108B counter, LYPLA2 inh)
Cc1ccc(S(=O)(=O)N2CCCCC2)cc1NC(=O)c1c(-c2ccccc2)noc1C	none (no result: GSTO1 inh, Fam108B counter)
O=C(COC(=O)C1(c2ccc(F)cc2)CCCC1)N1CCN(C(=O)c2ccco2)CC1	none
Oc1ccc(C2CNCc3sccc32)cc1O (stereo unspecified)	GSTO1 inh 49 | GSTO1 inh conf inactive
COc1ccc(C(CC(=O)c2ccc(O)cc2)S(=O)(=O)c2ccc(C)cc2)cc1 (stereo unspecified)	GSTO1 inh 39.6 | GSTO1 inh conf inactive
O=C(c1ccc2nc(-c3ccco3)c(-c3ccco3)nc2c1)N1CCN(c2ncccn2)CC1	GSTO1 inh 68 | GSTO1 inh conf inactive
Cc1csc(SCC(=O)N(C)CC(=O)Nc2ccc(F)cc2)n1	none
CC(=O)c1cccc(Nc2nc(-c3ccccc3)nc3ccccc23)c1	none
CCOc1c2ccc(C(=O)NCc3ccc(OC)cc3)cc2nn1CCOC	none
CC(C)c1ccc(S(=O)(=O)/N=C2\C=C(NS(=O)(=O)c3ccccc3)C(=O)c3ccccc32)cc1	GSTO1 inh 78.6 | GSTO1 inh conf 75.0
O=C(OCC(=O)N1CCCC1=O)c1nc(Cl)c(Cl)c(Cl)c1Cl	GSTO1 inh 39.9 | GSTO1 inh conf inactive
Cc1ccccc1NC(=O)CSc1nnc(-c2ccco2)c(-c2ccco2)n1	GSTO1 inh 55 | GSTO1 inh conf inactive
Cc1ccc(C)c(Sc2ccc(NC(=O)CCl)cc2)c1	GSTO1 inh 75 | GSTO1 inh conf 82
Cc1cc(O)c(-c2cc(O)c(C)cc2O)cc1O	GSTO1 inh 82 | GSTO1 inh conf inactive
CC(=O)C1=C(C)OC2(O)c3ccccc3C(=O)C12O (stereo unspecified)	GSTO1 inh 72 | GSTO1 inh conf 80
Fc1cccc(Cl)c1C1Nc2cccc3cccc(c23)N1	none
CC(C)CNC(=O)C(=O)NCCC1CCCCN1S(=O)(=O)c1cccs1 (stereo unspecified)	none
O=C(O)c1ccc(NC2=C(Cl)C(=O)c3ccccc3C2=O)cc1	GSTO1 inh 79 | GSTO1 inh conf 49
CCCC(=O)Nc1ccc(C(=O)NNC(=S)NC(=O)c2ccc(Br)o2)cc1	GSTO1 inh 44 | GSTO1 inh conf inactive
COc1cc(/C=C2\S/C(=N/S(=O)(=O)c3ccccc3)NC2=O)c([N+](=O)[O-])cc1OC	GSTO1 inh 38 | GSTO1 inh conf inactive
CN(C1=C(N2CCCCC2)C(=O)c2ccccc2C1=O)c1ccccc1	PAD4 inh 16, GSTO1 inh 50 | GSTO1 inh conf inactive
Cc1ccc(S(=O)(=O)N(CC2CO2)c2cccc([N+](=O)[O-])c2)cc1 (stereo unspecified)	GSTO1 inh 97 | GSTO1 inh conf 97 | GSTO1 ABPP inh inactive
O=C1N=C(N2CCOCC2)S/C1=C/c1cc2c(cc1[N+](=O)[O-])OCO2	GSTO1 inh 64 | GSTO1 inh conf 48
